FBPA coupling cs = inhibits coupling enzyme system, counter-screen for aldolase hits. activity change, negative = inhibition, % at 58.2 µM, hits read low. hit rate 0.67% among 290,000. coupling enzyme system counterscreen, AmpLite Red fluorescence; in the data active = activity change below about -30%; also: % is scaled to controls: 0 for no effect and ±100 for the full control effect
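Counterscreen lacking aldolase: glyceraldehyde-3-phosphate coupling-enzyme reagent preincubated 10 min at RT with compound (at 57.5 uM final), then substrate/coupling system with AmpLite Red added; fluorescence read at 525/598 nm after 20 min RT.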
Tau FP inhib = tau fibrillization inhibition (FP) | P10636 | K18 P301L tau heparin fibrillization, Alexa594 FP, 6 h | Potency, µM (doses to about 57.7 µM), without a hit: top-dose activity, negative = inhibition, hits mostly inhibitors | hit rate 0.39% among 280,000 | AID 1468; also: potency is read from the fitted curve at half-maximal effect; % is scaled to controls: 0 for no effect and ±100 for the full control effect; nearly all actives have a fitted effect of over 55% in size
Target sequence (P10636 561-689 P618L limits assumed): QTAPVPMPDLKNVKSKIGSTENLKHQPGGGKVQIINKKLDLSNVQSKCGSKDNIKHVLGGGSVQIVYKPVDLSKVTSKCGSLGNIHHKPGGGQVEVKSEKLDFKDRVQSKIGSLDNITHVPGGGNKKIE
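Human K18 P301L fragment (15 uM unlabeled plus 0.24 uM Alexa 594-labeled) in 100 mM sodium acetate pH 7 with compound, aggregation induced by 20 uM heparin for 6 hr at 37 C. ThT (30 uM) added for 1 hr, then Alexa 594 FP read.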
Tau fluor counter = counter-screen for tau fibril formation inhibitors; Potency, µM (titrated, usually from 57.7 µM), without a hit: at the highest dose activity change, negative = decrease; tau K18 P301L Alexa594 fluorescence, heparin fibrillization; hit rate 0.93% among 280,000; AID 1463; also: potency is read from the fitted curve at half-maximal effect; % is scaled to controls: 0 for no effect and ±100 for the full control effect; nearly all actives have a fitted effect of over 55% in size
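Human tau K18 P301L (15 uM unlabeled, 0.24 uM Alexa 594-labeled) in 100 mM sodium acetate pH 7 with 20 uM heparin, 6 hr at 37 C. ThT 30 uM added, 1 hr ambient; Alexa 594 FP and total fluorescence read at 555/632 nm.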
Tau ThT inhib = inhibitors of human tau fibril formation, thioflavin T binding | Potency, µM (series often up to 57.4 µM), without a hit: at the highest dose activity, negative = inhibition, usual class: inhibitors | P10636 | recombinant tau K18 P301L, heparin-induced fibrillization, ThT fluorescence | hit rate 2.1% among 270,000 | AID 1460; also: potency is read from the fitted curve at half-maximal effect; % is scaled to controls: 0 for no effect and ±100 for the full control effect; nearly all actives have a fitted effect of over 55% in size
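Heparin-induced fibrillization of the P301L-mutant K18 repeat-domain fragment of human tau was followed by ThT binding in quantitative high-throughput format.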
USP1-UAF1 inh = inhibitors of human USP1/UAF1 deubiquitinase | O94782 | recombinant USP1/UAF1, Ub-Rhodamine cleavage fluorescence | Potency, µM (series often up to 57.1 µM), inactives show at the highest dose activity change, negative = inhibition, most hits filed as inhibitors | hit rate 0.23% among 390,000 | AID 743255; also: potency is read from the fitted curve at half-maximal effect; % is scaled to controls: 0 for no effect and ±100 for the full control effect; nearly all actives have a fitted effect of over 60% in size
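In this screen, compounds sit with the deubiquitinase complex (1nM) for 15 min at room temperature before Ub-Rho is added at 150nM final. Fluorescence rise is then followed for 6 reads every 60 seconds.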
Tau fibril TEM = Blocks tau fibril formation, electron microscopy | shares compounds with Tau ThT inhib | recombinant tau K18 P301L fibrillization, TEM grading; hits give high values | fibril grade (0 = clumped fibrils, 4 = only tiny pieces) (test concentration not listed) | hit rate 70% among 45 | AID 1719;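 active = compounds whose electron micrographs showed tau fibrils broken into shorter filaments or fragments, graded high on fibril breakup; inconclusive = micrographs gave an unclear fibril picture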
tau fibril sed = reduces sedimented tau K18 P301L aggregates. recombinant tau K18 P301L (four-repeat tau fragment), sedimentation SDS-PAGE densitometry. hit rate 50% among 110. inhibition, % at 100 µM. AID 1720. shares compounds with Tau ThT inhib; in the data active = inhibition above about 40%; inconclusive = no clear call, values can overlap the other calls; inactive = below about 18%
Active calls of the source: *; ? = inconclusive; · = no result shown; ! = a repeat was not active; [ ] = another dose, or the depositor's remark. Shown are actives, neighbours in structure and some others; about 2.3% of the full set was active somewhere. Unless noted, calls follow the shape of the dose curve; as a rule, active = well fitted curve in the direction sought with a large enough effect; inconclusive = small, poorly fitted or top-dose-only effect, or another doubt; inactive = no such curve, though single readings can be large; an effect the other way counts as inactive or inconclusive.

SMILES | FBPA coupling cs | Tau FP inhib | Tau fluor counter | Tau ThT inhib | USP1-UAF1 inh | Tau fibril TEM | tau fibril sed
Cc1cc2c(N)cccc2nn1 | -37.1* | ? | ? | 3.16µM* | ? | 3* | 64.0*
COc1ccc(NC(=O)C2CCN(S(=O)(=O)c3c(C)noc3/C=C/c3cccs3)CC2)cc1Cl | · | 15.8µM* | -18.5% | 4.6% | -6.4% | · | 8.0
Cc1ccc(CNC(=O)CCCCCn2c(=O)c3sccc3n(CC(=O)N3CCCCC3C)c2=O)cc1 (centres undefined) | · | -3.6% | -18.1% | -11.7% | -19.4% | · | ·
CCN1CCN(C(=O)c2nn(-c3ccccc3)c(=O)c3ccccc23)CC1 | 1.2 | -0.7% | -6.3% | -2.9% | -10.6% | · | ·
COc1ccc2oc(-c3ccc(NC(=O)c4ccc(N5CCOCC5)c([N+](=O)[O-])c4)cc3)nc2c1 | 0.3 | -5.7% | -18.6% | 2.82µM* | -12.8% | 0 | 12.0
Cc1[nH]c2ccccc2c1/C=N/NC(=O)Nc1ccccc1 | 2.8 | 10.5% | ? | ? | -21.8% | · | ·
Cc1ccc(S(=O)(=O)N(C)c2nc3ccccc3[nH]c2=S)cc1 | 2.6 | ? | -24.3% | 1.12µM* | -10.9% | 0 | ?
CCOC(=O)c1nn(-c2ccccc2)c(=O)c2c(N)scc12 | -45.5* | ? | ? | 8.91µM* | 17.8µM* | 2* | 73.0*
CC(=O)c1ccc(NC(=O)CCc2c(C)nc3cc(-c4ccc(Cl)cc4)nn3c2C)cc1 | · | ? | ? | -14.9% | -4.8% | · | ·
Cc1ccc(C2=NNC(=Nc3ccc(F)cc3)SC2)cc1 | -1.1 | -20.6% | ? | 15.8µM* | -21.3% | 3* | ?
CC(C)Cn1c(O)c(/C=C2\C=NN=C2c2ccccc2)sc1=S | -4.5 | 20µM* | -27.5% | -11.2% | -15.8% | · | 14.0
COc1cc(/C=N/N=C2/NC(=O)C(CC(=O)O)S2)ccc1OCc1ccc(Cl)cc1 (centres undefined) | 4.9 | 12.2% | 3.7% | -8.3% | -20.0% | · | 18.0
COc1ccc(NC(=O)Cn2cc(S(=O)(=O)N3CCN(c4ccccc4F)CC3)c3ccccc3c2=O)cc1Cl | · | 12.6µM* | -13.6% | 11.1% | -18.1% | · | 7.0
Clc1ccc(CSc2ncccn2)cc1 | 0.4 | 1.6% | -3.3% | 0.6% | -13.6% | · | ·
CCc1ccc(S(=O)(=O)Nc2cc(SCC(=O)O)c(O)c3ccccc23)cc1 | -42.2* | 8.91µM* | ? | 3.16µM* | ? | 4* | 77.0*
COc1cc(O)c2c(=O)c3c(OC)c(O)ccc3oc2c1 | -1.9 | 8.1% | ? | 12.6µM* | ? | · | ·
COC(=O)CSc1nc2ccc(NC(=O)CSc3nnnn3Cc3ccccc3)cc2s1 | 1.9 | ? | ? | ? | -11.2% | · | 18.0
NC[C@H](O)c1ccc(O)c(O)c1 | -40.4* | 6.31µM*! | ? | 3.98µM*! | 5.2% | 3* | 75.0*
CC(C)CC(=O)N[C@H](C(=O)N[C@H](C(=O)N[C@@H](CC(C)C)[C@H](O)CC(=O)N[C@@H](C)C(=O)N[C@@H](CC(C)C)[C@H](O)CC(=O)O)C(C)C)C(C)C | -0.2 | · | · | · | · | · | ·
Cn1c(=O)c2c(nc(N/N=C/c3cccnc3)n2Cc2ccccc2)n(C)c1=O | 1.2 | -5.4% | -23.7% | -16.1% | -28.8% | · | ·
Cc1ccc(C)c2[nH]c(=O)c(C(c3nnnn3CCc3ccccc3)N3CCOCC3)cc12 (centres undefined) | 0.1 | -5.8% | -7.9% | -5.4% | -5.0% | · | ·
COc1ccc(NC(=S)N2CCC(C(=O)c3ccc(F)cc3)CC2)cc1 | · | · | · | · | -15.9% | · | ·
CCn1cc(/C=C/C(=O)Nc2ccc(C)cc2Br)cn1 | 1.2 | -3.1% | 2.0% | -9.8% | -9.1% | · | ·
CCc1ccc(C(=O)c2cn(CC(=O)Nc3ccc(F)cc3)c3ccc(F)cc3c2=O)cc1 | · | ? | ? | ? | -12.5% | · | ·
CCC1=C(OC(=O)N(CC)CC)N2C(=O)OC(=NCCOC)[C@]2(C)[C@H]2C1=CC[C@H]1C(=O)N(C)C(=O)[C@H]12 | 0.5 | -3.8% | -8.9% | -9.6% | · | · | ·
SMILES | FBPA coupling cs | Tau FP inhib | Tau fluor counter | Tau ThT inhib | USP1-UAF1 inh | Tau fibril TEM | tau fibril sed
COc1cccc(Cn2c(=O)c(-c3cccs3)nc3cnc(N4CCNCC4)nc32)c1 | -4.1 | · | · | · | · | · | ·
CCN(CC)c1ccc2cc(C(N)=O)c(=O)oc2c1 | 1.5 | -4.2% | -3.3% | ? | ? | · | ·
COc1ccc(C2Nc3cccc4cccc(c34)N2)cc1 | -5.1 | -14.8% | ? | 15.8µM* | ? | · | ·
Cc1ccc(N2C(=O)SC(Cc3ccccc3)C2=O)cc1 (centres undefined) | 7.5 | ? | -23.8% | ? | -15.0% | ? | ?
Cc1ccc(NC(=O)N2CCN(c3ccccn3)CC2)cc1 | 1.3 | 0.9% | -3.3% | ? | -11.9% | · | 18.0
NC[C@@H](O)c1ccc(O)c(O)c1 | -36.0*! | ? | -15.3% | ? | · | · | 18.0
O=C(NCc1ccccn1)c1nc(Cn2ccc([N+](=O)[O-])n2)no1 | 0.3 | · | · | · | ? | · | ·
Cc1ccc(S(=O)(=O)NC(=O)O[C@@H]2C(=O)c3cc(Br)ccc3O[C@H]2c2ccc3c(c2)OCO3)cc1 | 0.3 | -2.8% | -9.6% | ? | · | · | ·
Cc1ccc(N(C)S(=O)(=O)c2nnc(NC(=O)C3CCCCC3)s2)cc1 | · | ? | -3.5% | 4.4% | ? | · | 12.0
CN1C2CCC1/C(=C\c1ccc(F)cc1)C(=O)/C2=C/c1ccc(F)cc1 | -0.8 | -0.7% | -8.0% | ? | -3.5% | · | ·
NC(=O)c1nn(-c2ccccc2)c(=O)c2c(N)scc12 | · | · | · | · | · | · | 89.0*
COc1ccccc1NC(=O)C1=C(C)Nc2nc(SC)nn2C1c1ccccc1Cl (centres undefined) | · | -9.4% | -27.2% | ? | ? | · | ·
CCN(CC)c1ccc2cc(-c3nc(-c4ccccc4F)no3)c(=O)oc2c1 | · | -9.4% | -6.5% | ? | ? | · | ·
O=S(=O)(c1ccc(NC(=S)N/N=C/c2ccc(N3CCOCC3)cc2)cc1)N1CCOCC1 | -0.2 | 14.3% | ? | ? | -14.0% | · | 11.0
CC(C)(C)OC(=O)N1CCC(c2c(C(=O)NCCN3CCOCC3)cnn2-c2cccc(Cl)c2)CC1 | · | -1.6% | -7.5% | 0.0% | 5.4% | · | ·
Nc1nc2cc(S(=O)(=O)NC3=NCCCCC3)ccc2s1 | 2.9 | ? | -24.8% | 5.01µM* | -4.1% | 2* | 69.0*
CC(C)C[C@H](NC(=O)c1[nH]cnc1C(=O)Nc1ccc(CNC(=O)OC(C)(C)C)cc1)C(=O)OC(C)(C)C | -17.5 | ? | ? | 3.8% | ? | · | ·
CCOc1ccc(-c2n[nH]c(C)c2Oc2ccc(OC)cc2)c(O)c1 | -13.7 | ? | 14.1µM*[quencher] | -18.8% | -4.2% | · | ·

Compound activity: PubChem BioAssay, National Center for Advancing Translational Sciences (NCATS)
